About 79,000 compounds went through this panel and 15% of them were active in at least one assay; those are over-represented in the sample as a whole. Values without a mark were called inactive. Active and inactive are the calls of the source. Cut-off read from the data, not from the text of the source: active = growth inhibition above about 70%; inactive = the rest.
experiment: NCI Yeast Anticancer Drug Screen. Data for the sgs1 mgt1 strain (AID 161);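 note: 0% = growth of cultures given vehicle only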; settings: S. cerevisiae sgs1 mgt1 strain, stronger effect = higher value; at 50.0 µM unless noted
Method in brief: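 Inhibition of yeast growth, normalised to vehicle-treated controls, is reported for a strain bearing genetic alterations in DNA damage repair.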

Compound	growth inhibition
COc1ccc2cc(N3CCCC3)ccc2c1	6.15%
COc1cccc(C2SC(N)=Nc3c2c(C)nn3C(=O)c2ccccc2O)c1 (stereo not given)	33.1%
CCCC(=O)OCC1OC(n2cc(F)c(=O)[nH]c2=O)CC1OC(=O)CCC (stereo not given)	13.9%
COc1ccccc1NC(=O)C(/C=N/C(=S)NNC(C)=O)=C(/C)O	-27%
COC1CN(C(C)(C)C)C1	-1.2%
Brc1ccc(-c2ccccc2)cc1	17.2%
CN(C)c1ccc(NC(=O)C(c2ccccc2)c2ccccc2)cc1	0.4%
NC(=S)C(=S)N=Cc1c(O)c2ccccc2oc1=O	63.1%
Nc1nc(CCc2ccc(NC(=O)CBr)cc2)c(CCCCc2ccccc2)c(=O)[nH]1	25.8%
C[N+](C)(C)c1ccc2[nH]c3ccccc3c2c1	8.25%
COc1ccc(OC(C)C(=O)O)c2c(=O)ccccc12 (stereo not given)	-5.2%
NC1(CC(=O)O)CCN(Cc2ccccc2)CC1	3.9%
COc1cc2c(cc1OCc1ccccc1)C(Cc1cc(Br)sc1Br)=NCC2	54%
Nc1ccc(S(=O)(=O)Nc2cc(C(F)(F)F)cc(C(F)(F)F)c2)cc1	28.6%
O=C(O)c1ccc(NCC(O)COc2ccc([N+](=O)[O-])cc2)cc1 (stereo not given)	-2.8%
CS(=O)(=O)c1cccc(C(=O)O)c1	4.05%
O=c1oc(-c2ccccc2)nc2c1sc1nc(-c3ccccc3)oc(=O)c12	43.3%
O=C1CN(Cc2ccc3c(c2)OCO3)NO1	-17.4%
Clc1ccc(N=Nc2nc3ccccc3nc2N=Nc2ccc(Cl)cc2Cl)c(Cl)c1	-13.2%
CCOc1ccc(/C=C(\C(=O)c2ccccc2)S(=O)(=O)c2ccc(OC)cc2)cc1OC	1.2%

Compound	growth inhibition
OC(Cc1ccc2ccccc2n1)(C(F)(F)F)C(F)(F)F	-37.4%
CCC(=O)c1ccc(OC)cc1OC	-4.8%
O=C(O)C(Cc1cccs1)C(=O)O	-15.2%
O=C(Cc1ccccc1)c1ccccc1C(=O)NCc1ccncc1	2.25%
[N-]=[N+]=NC1(N=[N+]=[N-])C(=O)Nc2ccccc2C1=O (stereo not given)	2.55%
C/C(CCCCCCCCCCCC/C(C)=N\Nc1ccc([N+](=O)[O-])cc1[N+](=O)[O-])=N/Nc1ccc([N+](=O)[O-])cc1[N+](=O)[O-]	-3.2%
N#CC1(OC2CCCCO2)Cc2ccccc2C1 (stereo not given)	-13.3%
C/C(=N\NC(=O)Nc1ccc(N=Nc2ccccc2)cc1)c1ccncc1	19.1%
COc1cc(C2NC(C(=O)O)CS2)cc(OC)c1OC (stereo not given)	0.5%
Cc1cc(=O)n2nc(CSc3nnc(N)s3)sc2n1	7.35%
Cc1c(CCCl)c(N=P(c2ccccc2)(c2ccccc2)c2ccccc2)n2c(nc3ccccc32)c1C#N	-7.75%
CCOC(=O)C(F)C(=O)OCC	-1%
CCC(=O)CC(=O)CCC(=O)Nc1ccc(Cl)cc1C	-11.6%
Cc1c(=O)n(C)c2ccccc2[n+]1[O-]	11.7%
CCCCCCC/C=C/C1CC(=O)OC1=O (stereo not given)	9.55%
CC(C)(C)OC(=O)CC(NC(=O)OC(C)(C)C)C(=O)NC(C(=O)O)C(O)c1ccccc1 (stereo not given)	-15.3%
C1COC2(OC1)OCCCO2	-7.85%
Oc1ccc(Br)cc1/C=N/c1nc2ccccc2s1.Oc1ccc(Br)cc1/C=N/c1nc2ccccc2s1.[Cu]	0.05%
OCC1C(CO)C2CC1C1N=NN(c3ccccc3)C21 (stereo not given)	8.25%
CCc1cccc(CC)c1NC(=O)OCCN(CC)CC	10.4%

experiment: NCI Yeast Anticancer Drug Screen. Data for the cln2 rad14 strain (AID 165);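 note: 0% = growth equal to vehicle treated cultures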; settings: S. cerevisiae cln2 rad14 strain, stronger effect = higher value; at 50.0 µM unless noted
Method in brief: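 Compounds are applied to the cln2 rad14 yeast strain, and growth is then compared with that of vehicle-treated cultures to give inhibition.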

Compound	growth inhibition
NC1(CC(=O)O)CCN(Cc2ccccc2)CC1	-7.05%
Clc1ccc(N=Nc2nc3ccccc3nc2N=Nc2ccc(Cl)cc2Cl)c(Cl)c1	3.25%
CCC(=O)c1ccc(OC)cc1OC	-2.05%
C/C(CCCCCCCCCCCC/C(C)=N\Nc1ccc([N+](=O)[O-])cc1[N+](=O)[O-])=N/Nc1ccc([N+](=O)[O-])cc1[N+](=O)[O-]	27.2%
Cc1cc(=O)n2nc(CSc3nnc(N)s3)sc2n1	5.55%
CCc1cccc(CC)c1NC(=O)OCCN(CC)CC	16.8%

experiment: NCI Yeast Anticancer Drug Screen. Data for the bub3 strain (AID 167); settings: S. cerevisiae bub3 mutant strain, stronger effect = higher value; at 50.0 µM unless noted
Method in brief: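 Steps: expose the mutant yeast strain to compound; grow alongside vehicle-treated cultures; measure growth; express inhibition against the vehicle cultures.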

Compound	growth inhibition
COc1ccc2cc(N3CCCC3)ccc2c1	-7.55%
COc1cccc(C2SC(N)=Nc3c2c(C)nn3C(=O)c2ccccc2O)c1 (stereo not given)	38%
CCCC(=O)OCC1OC(n2cc(F)c(=O)[nH]c2=O)CC1OC(=O)CCC (stereo not given)	-13.9%
COc1ccccc1NC(=O)C(/C=N/C(=S)NNC(C)=O)=C(/C)O	-12.6%
COC1CN(C(C)(C)C)C1	6.6%
Brc1ccc(-c2ccccc2)cc1	8.9%
CN(C)c1ccc(NC(=O)C(c2ccccc2)c2ccccc2)cc1	4.35%
NC(=S)C(=S)N=Cc1c(O)c2ccccc2oc1=O	23.1%
Nc1nc(CCc2ccc(NC(=O)CBr)cc2)c(CCCCc2ccccc2)c(=O)[nH]1	3.75%
C[N+](C)(C)c1ccc2[nH]c3ccccc3c2c1	-6.5%
COc1ccc(OC(C)C(=O)O)c2c(=O)ccccc12 (stereo not given)	5.7%
COc1cc2c(cc1OCc1ccccc1)C(Cc1cc(Br)sc1Br)=NCC2	70.5% (active)
Nc1ccc(S(=O)(=O)Nc2cc(C(F)(F)F)cc(C(F)(F)F)c2)cc1	10.7%
O=C(O)c1ccc(NCC(O)COc2ccc([N+](=O)[O-])cc2)cc1 (stereo not given)	-3.55%
CS(=O)(=O)c1cccc(C(=O)O)c1	1.35%
O=c1oc(-c2ccccc2)nc2c1sc1nc(-c3ccccc3)oc(=O)c12	24.6%
O=C1CN(Cc2ccc3c(c2)OCO3)NO1	-9.35%

Compound	growth inhibition
CCOc1ccc(/C=C(\C(=O)c2ccccc2)S(=O)(=O)c2ccc(OC)cc2)cc1OC	29.6%
OC(Cc1ccc2ccccc2n1)(C(F)(F)F)C(F)(F)F	-29.9%
O=C(O)C(Cc1cccs1)C(=O)O	-18.6%
O=C(Cc1ccccc1)c1ccccc1C(=O)NCc1ccncc1	9%
[N-]=[N+]=NC1(N=[N+]=[N-])C(=O)Nc2ccccc2C1=O (stereo not given)	-10.2%
N#CC1(OC2CCCCO2)Cc2ccccc2C1 (stereo not given)	-5.45%
C/C(=N\NC(=O)Nc1ccc(N=Nc2ccccc2)cc1)c1ccncc1	14.3%
COc1cc(C2NC(C(=O)O)CS2)cc(OC)c1OC (stereo not given)	-9.2%
Cc1c(CCCl)c(N=P(c2ccccc2)(c2ccccc2)c2ccccc2)n2c(nc3ccccc32)c1C#N	-5.05%
CCOC(=O)C(F)C(=O)OCC	-4.55%
CCC(=O)CC(=O)CCC(=O)Nc1ccc(Cl)cc1C	-12.4%
Cc1c(=O)n(C)c2ccccc2[n+]1[O-]	7.1%
CCCCCCC/C=C/C1CC(=O)OC1=O (stereo not given)	4.05%
CC(C)(C)OC(=O)CC(NC(=O)OC(C)(C)C)C(=O)NC(C(=O)O)C(O)c1ccccc1 (stereo not given)	-9.45%
C1COC2(OC1)OCCCO2	8.75%
Oc1ccc(Br)cc1/C=N/c1nc2ccccc2s1.Oc1ccc(Br)cc1/C=N/c1nc2ccccc2s1.[Cu]	-0.25%
OCC1C(CO)C2CC1C1N=NN(c3ccccc3)C21 (stereo not given)	-0.35%

Source: PubChem BioAssay (NCI)
